# Measurements taken from ChEMBL document CHEMBL3988442, “University of Dundee, Small-Polar-MMV Screening Library” (2021).
# Among all 38,000 compounds or so, about 1,200 (3.2%) showed an effect of 50% or more. The median lay at about -58%. The entries come from a sample that favours strong results as a whole.
# System: Plasmodium falciparum
# Experiment: Calibr Malaria Delayed Death Assay SOP
# Type: functional, organism-based
# Design: scale not given: in the data most compounds retested in dose-response had high values
# Settings: concentration 4.99e-06 (unit not given; other assays of the set use mol/L)
row,SMILES,Percent Effect
1,O=C(CCNS(=O)(=O)c1ccccc1F)NCc1ccoc1,-33.2%
2,CC(c1ccc(Cl)cc1)N1CCN(CCS(C)(=O)=O)CC1 (stereo not drawn),-44.52%
3,COCCCNC(=O)N1CCC(CNC(=O)c2cnn(C)c2)CC1,-42.86%
4,O=C(NC1CC2(CCN(CCO)CC2)Oc2ccccc21)c1csnn1 (stereo not drawn),-18.14%
5,CCCS(=O)(=O)N1CCOC2(CCCN(Cc3ccccn3)C2)C1.O=C(O)C(F)(F)F (stereo not drawn),-25.77%
6,O=C(NCCCn1cccn1)C1(c2cccc(Cl)c2)CC1,-36.51%
7,Cc1ccc(-n2cnnn2)cc1NCC(=O)Nc1ccccc1Cl,78.71%
8,CN(C)C(=O)N1CCN(CCn2nc3ccccn3c2=O)CC1,-59.88%
9,O=C(CCn1cncn1)NC1CCc2nccn2C1 (stereo not drawn),-109.9%
10,COc1c(C)cnc(CN2CCn3c(nnc3C(C)C)C2)c1C,-75.36%
11,CCN(CC)S(=O)(=O)c1ccc2c(c1)N(Cc1ccncc1)C(=O)CS2,-124.7%
12,COc1cccc2c1OCC(Cc1cc(C(N)=O)ccn1)C2 (stereo not drawn),-54.91%
13,Cc1cccc(CNC(=O)Nc2cc(C(F)(F)F)c[nH]c2=O)n1,-120.3%
14,CC1c2cccn2CCN1C(=O)CCc1nc(-c2ccccc2)no1 (stereo not drawn),-13.83%
15,CN1CC2(CCN(Cc3cccc(C#N)c3)CC2)CC1=O,-15.68%
16,CC(C)COCCC(=O)NCCC(=O)N1CCN(c2ccccn2)CC1,-146.7%
17,Fc1ccc2[nH]c(C3CCCN3Cc3c[nH]cn3)nc2c1 (stereo not drawn),80.29%
18,Cc1cc(C)n2c(CCCNS(=O)(=O)c3cccs3)nnc2n1,-65.33%
19,COC[C@H](C)Nc1cc(C)c2ccc(SC)cc2n1,74.39%
20,c1ccn2c(C3CCCN(c4ncnc5c4CCNC5)C3)nnc2c1 (stereo not drawn),74.94%
21,CCCN1CCC(c2nc3ccc(-c4cccc(F)c4)cn3n2)CC1.O=C(O)C(F)(F)F,31.95%
22,Cc1cnc(N2CCN(C)CC2)nc1-c1ccnn1C,-103.6%
23,CC(C)NC(=O)c1noc2c1CN(Cc1cnn(C)c1)CC2,-77.7%

row,SMILES,Percent Effect
1,COc1cccc(CN2CCCC(Nc3cccc(F)c3)C2)c1O (stereo not drawn),66.55%
2,c1cc(N2CCC3(COCc4cnc(NCC5CC5)nc43)C2)ncn1 (stereo not drawn),-14.49%
3,O=C(NCc1ccccc1-n1cccn1)N1CCN2CCCCC2C1 (stereo not drawn),-71.32%
4,CCSc1nc2ccccc2c(=O)n1OCC(=O)OC,-35.88%
5,Nc1nc2c(c(NC(=O)Nc3cccc(Cl)c3)n1)CCCC2,-1.173%
6,CS(=O)(=O)CC(=O)N1C[C@H]2CCC[C@@]2(COCc2ccncc2)C1.O=C(O)C(F)(F)F,-43.79%
7,Cc1ncnc2c1CCN(C(=O)Cc1ccccn1)CC2.O=C(O)C(F)(F)F,-129.8%
8,CCOc1ccc(CNC(=O)N2CCCC(CO)C2)cc1F (stereo not drawn),-13.27%
9,COCCN1CCC2(CC1)CC(NCc1cncn1C)c1ccccc12.O=C(O)C(F)(F)F.O=C(O)C(F)(F)F (stereo not drawn),-24.3%
10,COc1ccc(C(C)NCc2ccsc2)cc1Cn1cccn1 (stereo not drawn),71.68%
11,CC(C)(C)OC(=O)N1CCN(S(C)(=O)=O)C2(CCCCC2)C1,-78.85%
12,CC(=O)N1CCN(c2nc(C(F)(F)F)nc3sc(C)c(C)c23)CC1,-31.05%
13,O=C(NCCc1nccs1)C(c1ccccc1)n1cnnn1 (stereo not drawn),-126.4%
14,Cc1cc(C(=O)N2CCCC2)ccc1NCc1nc(CC(C)C)no1,-36.08%
15,O=C1CC(c2ccc(O)cc2)c2sc(C(=O)O)c(-c3ccccc3)c2N1 (stereo not drawn),-164.8%
16,CN1CCN(C(=O)c2occc2CN2C(=O)Cc3ccccc32)CC1,53.65%
17,CS(=O)(=O)CCCNCc1c(Cl)cccc1N1CCCC1,71.32%
18,COc1ccc(OC)c(Nc2nc3c(C)nn(C)c3c(=O)n2C)c1,-88.36%
19,COC1CCN(C(=O)Nc2ccccc2)CC(=O)N(C)c2ccccc21 (stereo not drawn),-65.05%
20,O=C(NC(CN1CCCC1)c1ccccc1)c1c(O)cc(F)cc1F (stereo not drawn),-93.48%
21,COCC1c2c(cnn2C)CCN1C(=O)c1cccn1C.O=C(O)C(F)(F)F (stereo not drawn),-111.1%
22,Cc1csc(CNC(=O)NCC(O)c2ccc(F)c(F)c2)n1 (stereo not drawn),2.8%
23,Cc1nc(NCc2ccc(C)o2)cc(C2CCNCC2)n1,-133.8%

row,SMILES,Percent Effect
1,Cc1ccc(S(=O)(=O)NCCCN2CCC(O)CC2)cc1Cl,19.72%
2,CC1CCN(C(=O)c2ccc(N(C)Cc3cnn(C)c3)nc2)CC1,-165.6%
3,CN1CCc2c1nc1c(c2N)CCC1,-63.1%
4,Fc1ccc(CNCc2cc(Br)c3c(c2)OCO3)cc1,-20.04%
5,O=C(c1cccs1)N1CCc2ncc(Cn3cncn3)n2CC1,-172.5%
6,Cc1nc(C)n(CC2CCCN(Cc3nc(-c4ccco4)no3)C2)n1 (stereo not drawn),-26.23%
7,Cc1cc(CN2C[C@@H]3COC[C@@H](C(=O)N4CCCCO4)[C@@H]3C2)no1.O=C(O)C(F)(F)F,-37.6%
8,CCn1cc(CN2CCCN(C3Cc4ccccc4C3)CC2)c(C)n1,-9.026%
9,CN1Cc2c(C(=O)NC3CCCCC3)ncn2-c2ccccc2S1(=O)=O.O=C(O)C(F)(F)F,-186.4%
10,Cc1ccccc1-c1cc(NC(=O)CC(C)C)n(CCO)n1,-65.33%
11,CCC(=O)NCC(=O)NC(Cc1ccccc1)c1sccc1C (stereo not drawn),84.56%
12,Cc1ccc(C(CNCc2ccc(C#N)cc2)N2CCOCC2)s1 (stereo not drawn),50.98%
13,CC(=O)N1CCCC(C(=O)NCCc2csc(-c3ccncc3)n2)C1 (stereo not drawn),-77.87%
14,FC(F)(F)Oc1cccc(CNC[C@H]2Cn3ccnc3CO2)c1,-105.1%
15,Cc1cccc2c1ccn2CC(=O)NC[C@@H]1CCCN2CCCC[C@H]12,70.06%
16,CC(C)N1CCOC(Cc2nn3c(Cc4ccccc4)nnc3s2)C1 (stereo not drawn),-78.89%
17,COc1c(CNC2CCc3ccccc32)c(C)nn1C (stereo not drawn),30.71%
18,COc1ccccc1CCNC(=O)N1CCC(n2cncn2)CC1,-50.18%
19,COCCCn1ccc(NC(=O)NCCCn2ccnc2)n1,-63.56%
20,O=C(CN1CCS(=O)(=O)CC1)NCc1ccccc1F,-87.27%
21,CCc1cccc(N2CCC(NC(=O)c3ccoc3C)CC2)c1,-20.41%
22,CN(C)CCN1CCN(Cc2nccs2)Cc2cccnc21.O=C(O)C(F)(F)F.O=C(O)C(F)(F)F.O=C(O)C(F)(F)F,5.575%
